Compound activity (PubChem)
NOD2 RIPK2 PPI – blocks binding of human NOD2 to RIPK2; CHO BLA complementation NOD2-RIPK2, CCF4 ratio; AID 624267; inhibition, % at 4.98 µM; 0.38% of 360,000 active; O43353; in the data active = inhibition above about 21%
ABHD5-PLIN5 inh – inhibitors of human ABHD5-perilipin-5 interaction. Split G. princeps luciferase complementation, luminescence, 4 h. Q00G26+Q8WTS1. inhibition, % at 4 µM. 0.78% of 360,000 active;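 active = inhibition above the mean inhibition across every tested compound plus 3 SD, cut at about 22% in these data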
PRMT1 inh – blocks human protein arginine methyltransferase 1; Q99873; recombinant PRMT1, activity-based probe fluorescence polarization; inhibition, % at 2.79 µM; 1.3% of 370,000 active; AID 652257;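 active = inhibition above about 21% made by adding two undisclosed values, limit read from the data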
TLR4-MyD88 BLA – blocks binding of human TLR4 to MyD88; HeLa CL3-4 TLR4/MyD88 BLA complementation, FRET ratio; inhibition, % at 8.4 µM; 0.18% of 200,000 active; AID 861; in the data active = inhibition above about 25%
Granule exo inh – lytic granule exocytosis inhibition. 0.66% of 360,000 active. AID 651702. inhibition, % at 10 µM. TALL-104 LAMP-1 surface exposure, flow cytometry; cells stimulated with thapsigargin and PMA;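 active = inhibition above about 55%, limit read from the data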
TLR9-MyD88 inh – TLR9-MyD88 interaction inhibition; 0.21% of 340,000 active; AID 504734; Q9NR96+Q99836; inhibition, % at 4.98 µM; CHO BLA complementation TLR9-MyD88, CCF4 FRET ratio;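 active = inhibition above the mean over all tested compounds plus 3 SD, cut at about 21% in these data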
PRMT1 inh conf – confirmation of human PRMT1 inhibitors | shares compounds with PRMT1 inh | recombinant His-PRMT1, activity-based probe fluorescence polarization | inhibition, % at 2.79 µM | 42% of 3,300 active | AID 687036;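 active = mean inhibition across replicates above the hit cutoff derived for the earlier primary screen, cut at about 22% in these data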
Large screens that a line does not name were inactive (follow-up assays come after a bar, where shown). A selection: hits, their analogues and other compounds. The true share with any hit is near 2.6%.

Cc1ccc(-n2c(SCC(=O)Nc3ccccc3-c3ccccc3)nnc2-c2ccccn2)cc1	none (no result: NOD2 RIPK2 PPI, ABHD5-PLIN5 inh, TLR4-MyD88 BLA, Granule exo inh, TLR9-MyD88 inh)
N#Cc1nccnc1S(=O)(=O)c1cccs1	PRMT1 inh 84 (no result: NOD2 RIPK2 PPI, ABHD5-PLIN5 inh, TLR4-MyD88 BLA, Granule exo inh, TLR9-MyD88 inh) | PRMT1 inh conf 82
N=C1/C(=C\c2ccc(SCc3ccco3)o2)C(=O)N=C2SC=NN12	PRMT1 inh 51 | PRMT1 inh conf inactive
CC(C)(CC(=O)c1ccccc1)CC(=O)c1ccccc1	none (no result: TLR4-MyD88 BLA)
C=CCNc1cccc2c1S(=O)(=O)N[C@H](C)CO2	none (no result: NOD2 RIPK2 PPI, ABHD5-PLIN5 inh, TLR4-MyD88 BLA, Granule exo inh, TLR9-MyD88 inh)
O=[n+]1c2c(n([O-])c3cc(F)c(N4CCCC4)cc31)CCCC2	PRMT1 inh 46 | PRMT1 inh conf 48
CC(C)NC(=S)NNc1nc2ccccc2s1	PRMT1 inh 60 | PRMT1 inh conf 57
O=C(O)Cn1c(O)c(C2=c3ccccc3=NC2=O)sc1=O	PRMT1 inh 27 (no result: TLR4-MyD88 BLA) | PRMT1 inh conf inactive
COc1ccc(NS(=O)(=O)c2ccc(N3CCCC3)c(NC(=S)Nc3ccc(SC(F)F)cc3)c2)cc1	PRMT1 inh 29 | PRMT1 inh conf inactive
O=c1c2ccccc2sn1-c1ccc(S(=O)(=O)N2CCCCC2)cc1	PRMT1 inh 43 | PRMT1 inh conf 63
S=c1[nH]nc(-c2cc(-c3ccco3)[nH]n2)n1-c1cccc2ccccc12	PRMT1 inh 36 | PRMT1 inh conf 33
COc1ccc(Br)cc1CN(C)C(=O)c1ccccc1OCc1c(C)noc1C	none (no result: TLR4-MyD88 BLA)
Cc1ccc(CN(C)C(=O)c2ccccc2Oc2ccccc2)o1	PRMT1 inh 34.5 | PRMT1 inh conf inactive
NCc1ccc(OCCCN2CCC(C(O)(C3=CCCC3)c3ccccc3)CC2)cc1 (stereo not given)	none (no result: NOD2 RIPK2 PPI, ABHD5-PLIN5 inh, TLR4-MyD88 BLA, Granule exo inh, TLR9-MyD88 inh)
COC(=O)C1=C(C)N(C)C(=NCc2ccccc2C(F)(F)F)NC1c1ccc(Cl)cc1 (stereo not given)	none (no result: NOD2 RIPK2 PPI, ABHD5-PLIN5 inh, TLR4-MyD88 BLA, Granule exo inh, TLR9-MyD88 inh)
O=C1NC(c2ccccc2)=N/C1=C/c1ccco1	PRMT1 inh 34 | PRMT1 inh conf inactive
O=C(NCc1ccccc1)[C@H]1CCCN1C(=O)[C@H]1CCCN1C(=O)N1CCCCC1	none (no result: NOD2 RIPK2 PPI, ABHD5-PLIN5 inh, TLR4-MyD88 BLA, Granule exo inh, TLR9-MyD88 inh)
Cc1ccc(NC(=O)C2C3C=CC(O3)C2C(=O)O)c(C)c1 (stereo not given)	PRMT1 inh 37 (no result: TLR4-MyD88 BLA) | PRMT1 inh conf inactive
CCN1CCCCC(NC(=O)Cc2ccccc2)C1=O (stereo not given)	none (no result: NOD2 RIPK2 PPI, ABHD5-PLIN5 inh, TLR4-MyD88 BLA, Granule exo inh, TLR9-MyD88 inh)
COc1cc2c(cc1NC(=O)CSc1nnc(-c3cccc(Cl)c3)n1Cc1ccco1)oc1ccccc12	none (no result: NOD2 RIPK2 PPI, ABHD5-PLIN5 inh, TLR4-MyD88 BLA, Granule exo inh, TLR9-MyD88 inh)
CC(=O)Nc1ccc(S(=O)(=O)N2CCN(C(=O)c3ncoc3-c3ccc(C)cc3)CC2)cc1	none (no result: TLR4-MyD88 BLA)
COC(=O)C1=C(C)N(Cc2cccc(C(F)(F)F)c2)C(=NCc2cc(OC)c(OC)c(OC)c2)NC1CCc1ccccc1 (stereo not given)	none (no result: NOD2 RIPK2 PPI, ABHD5-PLIN5 inh, TLR4-MyD88 BLA, Granule exo inh, TLR9-MyD88 inh)
Oc1ccc2ccccc2c1CN1CCOCC1	none (no result: TLR4-MyD88 BLA)
Cc1cc(C)c(CN2CCC(CO)(CCOc3ccccc3)CC2)cc1C	none
COc1ccc2nc(N3C(=O)C(O)=C(C(=O)c4ccco4)C3c3ccccc3OC)sc2c1 (stereo not given)	none (no result: TLR4-MyD88 BLA)
CCCOc1ccc(N2C(=O)CC(N3CCC(c4nncn4CC)CC3)C2=O)cc1 (stereo not given)	PRMT1 inh 38.8 | PRMT1 inh conf inactive
Cc1ccc(-n2sc3ccccc3c2=O)cc1S(=O)(=O)N1CCCCC1	ABHD5-PLIN5 inh 104, PRMT1 inh 101 | PRMT1 inh conf 84
O=C(NNc1nc2cc3c(cc2s1)OCCO3)c1ccccc1	none
Cc1cc(C)c(NC(=S)NCC2CCN(C(C)c3ccccc3)C2)c(C)c1 (stereo not given)	PRMT1 inh 42 | PRMT1 inh conf 72
CCN1/C(=C/C(C)=C/c2sc3ccccc3[n+]2CC)Sc2ccccc21	PRMT1 inh 98, Granule exo inh 82 | PRMT1 inh conf inactive
COc1cc(C)c(NC(=O)C(=S)NCCc2ccccc2)cc1C	PRMT1 inh 30.7 | PRMT1 inh conf 38.5
O=C(CCNc1ccc(F)cc1)c1cccc([N+](=O)[O-])c1	PRMT1 inh 31.6 | PRMT1 inh conf 39.4
CCNC(=S)N1CCN(c2ccc([N+](=O)[O-])cc2)CC1	none
